Pol eta inh: blocks human DNA polymerase eta activity. AID 588591. actives 1.2% (n = 390,000). recombinant Pol eta, fluorescent DNA replication assay. Potency, µM (titrated, usually from 114 µM), hits mostly inhibitors. Q9Y253
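Pol eta (10 nM) was preincubated with compounds for 15 min at room temperature, after which fluorescent replication substrate (50 nM final) was added to start the reaction. Fluorescence was read kinetically at 0 and 10 min.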
Pol kappa inh: blocks human DNA polymerase kappa activity. Q9UBT6. purified Pol kappa, fluorescent DNA synthesis assay, 10 min. Potency, µM (titrated, usually from 107 µM), usual class: inhibitors. actives 0.53% (n = 400,000)
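Pol kappa 10 nM + cpd, 15 min RT; start w/ substrate 50 nM final; fluorescence kinetic read, 0 and 10 min. Neg ctrl: buffer, no enzyme.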
POLI inh: inhibitors of human DNA polymerase iota | Q9UNA4 | actives 1% (n = 390,000) | Pol iota fluorescent replication assay, 10 min | Potency, µM (highest dose often 115 µM), hits mostly inhibitors
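Fluorescent replication assay read twice, at 0 min and 10 min after adding 50 nM (final) substrate. Enzyme (10 nM) and compounds were first incubated 15 min at room temperature; enzyme-free buffer wells were negative controls.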
WRN inhibitor: inhibitors of human WRN helicase | WRN helicase unwinding, fluorescent forked duplex, kinetic | actives 0.46% (n = 360,000) | Potency, µM (top dose mostly 114 µM), actives largely listed as inhibitors; further: nearly all actives have a fitted effect of over 55% in size
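WRN at 20 nM final was preincubated with compound for 15 min at room temperature; reaction started with 100 nM forked duplex oligonucleotide carrying fluorophore and quencher plus 2 mM ATP (final). Unwinding followed kinetically by red fluorescence (ex 525/em 598 nm).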
POLB inh: inhibitors of human DNA polymerase beta. P06746. Pol beta primer extension/strand displacement, fluorescence kinetic. Potency, µM (titrated, usually from 114 µM), most hits filed as inhibitors. actives 1.3% (n = 340,000). AID 485314
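10 nM enzyme + cpd, 15 min RT; start with substrate 50 nM final; read 0 min and after 10 min RT. Corrected, normalized data; 4-parameter Hill curve fit.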
FEN1 inh: blocks human flap endonuclease 1; P39748; Recombinant FEN1 flap cleavage, fluorescence, 15 min; Potency, µM (top dose mostly 114 µM), actives largely listed as inhibitors; actives 0.35% (n = 390,000); AID 588795; further: nearly all actives have a fitted effect of over 65% in size
Target sequence (P39748 whole entry, looked up): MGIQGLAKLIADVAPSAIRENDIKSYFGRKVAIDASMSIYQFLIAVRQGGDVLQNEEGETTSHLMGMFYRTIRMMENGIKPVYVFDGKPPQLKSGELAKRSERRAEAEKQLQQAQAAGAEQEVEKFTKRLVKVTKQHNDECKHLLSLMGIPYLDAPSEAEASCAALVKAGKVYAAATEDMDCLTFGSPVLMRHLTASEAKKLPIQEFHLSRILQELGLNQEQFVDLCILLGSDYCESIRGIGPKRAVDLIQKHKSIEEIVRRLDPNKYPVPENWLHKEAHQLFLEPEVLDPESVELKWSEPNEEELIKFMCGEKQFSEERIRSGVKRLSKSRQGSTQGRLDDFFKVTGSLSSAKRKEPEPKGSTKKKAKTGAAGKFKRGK
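Compounds are tested as a concentration series against 10 nM FEN1; after a 15 min room-temperature preincubation, 50 nM substrate starts cleavage, with plate reads at 0 and 15 min. Normalized responses are fitted by a Hill equation.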
Hits are given with their value; i = inactive; ? = inconclusive; nt = not tested or not shown; [ ] = another dose, or the depositor's remark. In the library only some 2.4% were active in any assay of this set; here they are far more common. The call rests on the fitted dose curve; in most records, active means well fitted curve in the direction sought with a large enough effect; inconclusive means small, poorly fitted or top-dose-only effect, or another doubt; inactive means no such curve, though single readings can be large; an effect the other way counts as inactive or inconclusive.

SMILES	Pol eta inh	Pol kappa inh	POLI inh	WRN inhibitor	POLB inh	FEN1 inh
COc1cc(-c2nnc(SCCOc3cc(C)cc(C)c3)o2)cc(OC)c1OC	i	i	i	nt	50µM	i
O=C(O)/C(=N/NC(=O)c1ccc(Cl)cc1)c1ccccc1	i	i	i	i	25.1µM	i
Clc1ccc(-c2csc3ncnc(Sc4nnnn4C4CC4)c23)cc1	nt	i	i	nt	nt	i
COc1ccccc1OCCOc1ccc(/C=C2/C(=N)N3OC(C)=CC3=NC2=O)cc1OC	3.98µM	i	i	?	i	i
Cc1ccc(Cn2cccc2/C=C2/C(=N)N3C=CSC3=NC2=O)cc1	71µM	i	?	i	i	i
CCOc1cccc(CNc2ccc(O)cc2)c1OCc1ccc(Cl)cc1	50µM	i	11µM	?	i	i
O=C(N=Nc1c(O)[nH]c2ccc([N+](=O)[O-])cc12)c1ccccc1[N+](=O)[O-]	i	i	i	i	i	i
O=[N+]([O-])c1ccc(Cl)c(S(=O)(=O)Nc2ccc3cn[nH]c3c2)c1	i	i	i	i	nt	i
CCCC(=O)OCC1CN(Cc2ccco2)S(=O)(=O)c2c(F)cccc2O1 (centres undefined)	i	i	71µM	i[11.6 µM]	nt	i
Cc1cc(=O)n(CC(=O)NC(C)c2ccccc2)c2c1c(C)nn2-c1cccc(F)c1 (centres undefined)	i	i	?	nt	22.4µM	i
Cc1cc(N2CCN(C)CC2)nc2ccc(NC(=O)Nc3ccc(Cl)cc3)cc12	i	i	i	nt	i	i
CCCSc1nnc(NC(=O)CSc2nc3[nH]c(=O)cc(O)c3s2)s1	56µM	i	35µM	i	nt	i
COc1ccc(S(=O)(=O)NCc2cccs2)cc1	i	i	i	i	25µM	i
CCOC(=O)c1ccccc1NC(=O)Cn1c(=O)n(Cc2ccc(C(=O)NCc3ccc4c(c3)OCO4)cc2)c(=O)c2ccccc21	i	i	i	nt	i	i
CCn1c(C(=O)Nc2ccccc2C(=O)OC)cc2sc(Cl)cc21	i	i	i	nt	i	i
COc1cc(/C=C2\SC(=S)N(NS(=O)(=O)c3ccccc3)C2=O)ccc1O	?	i	32µM	50µM	i	i
O=C(NCc1ccccn1)C1(C(F)(F)F)CC(CCCO)CCCO1 (centres undefined)	nt	i	i	nt	nt	i
CCOc1ccccc1CNc1ccc(O)cc1	50µM	i	7.1µM	i	i	i
COc1cccc2sc(Nc3nc(-c4cc5ccccc5oc4=O)cs3)nc12	?	?	?	?	35µM	?
CCN(CC)S(=O)(=O)c1nnc(NC(=O)COc2ccccc2F)s1	nt	i	i	nt	i	i
O=C(NN=C1CCCCCC1)c1cc2ccccc2cc1O	i	i	i	i	i	i
COc1ccc(CC(=O)O)cc1O	i	i	i	i	i	i
COCCNC(=O)c1ccccc1NC(=O)Nc1ccccc1	i	i	i	i	i	i
CCOc1ccc(CCNC(=O)c2nnn(CC(=O)Nc3ccc(OC)cc3)c2N)cc1OCC	i	i	i	i	i	i
COc1cc(C=O)ccc1OCCOCCOc1c(C)cc(Cl)cc1Cl	i	i	i	i	10µM	i
SMILES	Pol eta inh	Pol kappa inh	POLI inh	WRN inhibitor	POLB inh	FEN1 inh
CCOc1cc(C2NC(=O)c3c(sc4c3CCN(C)C4)N2)ccc1OC(=O)c1ccccc1Cl (centres undefined)	i	i	?	nt	i	89µM
CCCc1nn2c(=O)cc(COC(=O)c3cccc(NC(=O)c4cccs4)c3)nc2s1	i	i	?	nt	3.5µM	i
O=c1cc(-c2ccco2)oc2c1ccc1ccccc12	?	i	i	i	18µM	i
Cc1ccc(NC(=O)C2CCN(S(=O)(=O)c3ccc4c(c3)NC(=O)C(C)S4)CC2)cc1C (centres undefined)	i	i	i	i	i	?
CC(=O)Nc1ccc2c(c1)Cc1cc(N3C(=O)C=CC3=O)ccc1-2	i	i	?	35µM	nt	?
Cc1cccc(C(=O)Nc2cccc(C(=O)N/N=C/c3ccc4c(c3)OCO4)c2)c1	i	i	i	i	i	i
CC(C)c1cnc2c(c1SCc1cccc(F)c1)c(=O)n(C)c(=O)n2C	i	i	i	nt	i	i
O=C(Nc1ccc2oc(-c3cc(Br)ccc3Cl)nc2c1)c1cc2ccccc2o1	?	i	i	nt	2.8µM	i
O=C(COC(=O)c1ccc(S(=O)(=O)N2CCCC2)cc1)NCc1ccco1	?	?	50µM	i[11.6 µM]	?	i
Cc1ccc(C(=O)NCCn2cc(SCC(=O)Nc3cc(C)on3)c3ccccc32)cc1	i	i	i	i	i	i
O=C(CCN1C(=O)S/C(=C\c2cccs2)C1=O)Nc1nccs1	i	i	i	i	i	i
Cn1cc(/C=N/NC(=O)c2cc3cc(Br)ccc3o2)c2ccccc21	i	i	i	i	i	i
COc1ccc(C)cc1NC(=O)c1c(C(=O)Nc2cccc(C)c2C)sc2nc(C)cc(=O)n12	i	i	i	nt	i	i
COc1ccc(-c2cc(-c3ccco3)[nH]c(=O)c2C#N)cc1	?	i	i	i	?	i
Cc1cccn2c(=O)c3cc(C(=O)NCCc4ccc(S(N)(=O)=O)cc4)n(C)c3nc12	79µM	i	i	nt	?	i
CC(/C=N/NC(=O)c1cccc(F)c1)=C\c1ccccc1	i	i	i	i	18µM	i
COc1ccc(CN2CC[C@H]3C=CC[C@@H](C(=O)Nc4nccs4)[C@H]3C2=O)cc1OC	nt	i	i	nt	nt	i
O=C(Cc1ccc(S(=O)(=O)N2CCCC2)s1)N1CCOCC1	?	i	?	i	44.7µM	i
COc1ccc(CNc2ccccc2)cc1Br	i	i	i	i	i	i
O=C(Cn1c(SCC(=O)N2CCc3ccccc3C2)nc2ccccc21)NC1CCCC1	i	i	i	i	89µM	i
COc1ccc(NCc2ccc([N+](=O)[O-])s2)cc1	i	i	i	i	22µM	i
Cc1cccnc1NC(=O)CCc1nnc2ccc(NCc3ccco3)nn12	45µM	i	?	i	?	i
COc1ccccc1N1CSC2=C(C#N)C(c3ccc(SC)cc3)CC(=O)N2C1 (centres undefined)	44.7µM	?	?	i	25.1µM	?
COc1ccc(NC(=O)CCc2nnc3ccc(NCc4ccco4)nn23)cc1	i	i	i	i	i	i
COc1cc(/C=C2/SC(=Nc3ccc(O)cc3)NC2=O)ccc1O	31.6µM	?	?	50.1µM	20µM	i
N#CC(C#N)=C1C=C2C=C(N3CCCCC3)CCC2CC1 (centres undefined)	79µM	i	?	?	50µM	?
CCc1ccc(CNc2ccc(O)cc2)cc1	25µM	i	2.8µM	45µM	?	i
Cc1ccc(C)c(NC(=O)CN(C)C(=O)c2cccc(Oc3ccccc3)c2)c1	i	i	i	i	nt	i
COc1ccc2oc(C(=O)OCC(=O)NCCc3ccccc3)c(C)c2c1	i	i	i	i	nt	i

High-throughput results from PubChem BioAssay.
